Measurements published in PubChem BioAssay (NCATS).
Records with an inconclusive call do not appear. A call without a number means that no potency is given here. Calls of active or inactive are those of the source. The call rests on the fitted dose curve; in most records, active means well fitted inhibition curve with a large enough effect; inconclusive means small, poorly fitted or top-dose-only effect; inactive means no such curve, though single readings can be large or run the other way.

test system: Zika virus NS2B-NS3 protease (linked construct); test: Primary screen NINDS Rhodamine qHTS for Zika virus inhibitors (AID 1347160); details: purified NS2B-NS3 protease, Rhodamine110 substrate fluorescence; series mostly up to 33.1 µM; further: nearly all actives have a fitted effect of over 55% in size
Method in brief: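 Enzyme (25 nM, linked NS2B-NS3) was preincubated 15 min with compound in 10 mM Tris-HCl pH 8.0, 0.01% Tween 20. Rhodamine110 substrate (1.5 microM) was then added and fluorescence read at start and after 15 min.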
Potency means the concentration at half of the fitted maximal effect.

Compound	Potency	outcome
OC[C@@]1(O)CO[C@@H](OC[C@H]2O[C@@H](Oc3ccccc3)[C@H](O)[C@@H](O)[C@@H]2O)[C@@H]1O	inactive	
C=C1C2CCC3CC2(CC(O)C2(O)C1CC(OC1OC(CO)C(O)C(O)C1O)C2(C)C)CC3(C)O (stereo not drawn)	8.91 µM (active)	
CC1(C)Oc2ncnc(N)c2N=C1c1ccc(C2CCC(CC(=O)O)CC2)cc1 (stereo not drawn)	inactive	
C=C[C@H]1[C@H](O[C@@H]2O[C@H](CO)[C@@H](O)[C@H](O)[C@H]2O)OC=C(C(=O)OC)[C@H]1CC=O	inactive	
CC(=O)O[C@@H]1[C@H](O[C@@H]2O[C@H](CO)[C@@H](O)[C@H](O)[C@H]2O)[C@@H](O[C@@H]2O[C@@H](C)[C@H](O)[C@@H](O[C@@H]3O[C@H](CO)[C@@H](O)[C@H](O)[C@H]3O)[C@H]2O)[C@H](OC(=O)[C@]23CCC(C)(C)C[C@H]2C2=CCC4[C@@]5(C)C[C@H](O)[C@H](O[C@@H]6O[C@H](C(=O)O)[C@@H](O)[C@H](O)[C@H]6O)[C@@](C)(C(=O)O)C5CC[C@@]4(C)[C@]2(C)CC3)O[C@@H]1C (stereo partly drawn)	inactive	
CC(=O)c1ccc(O[C@@H]2O[C@H](CO[C@@H]3OC[C@@H](O)[C@H](O)[C@H]3O)[C@@H](O)[C@H](O)[C@H]2O)cc1	inactive	
O=C(C[C@@H]1C(C(=O)O)=CO[C@@H](O[C@@H]2O[C@H](CO)[C@@H](O)[C@H](O)[C@H]2O)/C1=C\CO)OCCc1ccc(O)cc1	inactive	
C/C=C/C=C/C(=O)OC1CC/C=C/C(O)C(O)C(CCC)OC1=O (stereo not drawn)	inactive	
CC1=C(C)C(=O)OC(C(C)C2C(O)CC3C4C5OC5C5(O)CC(OC6OC(CO)C(OC7OC(C)C(O)C(O)C7O)C(O)C6O)CC(O)C5(C)C4CCC32C)C1 (stereo not drawn)	inactive	
C[C@@H]1O[C@@H](OC2C(CO)OC(OCC3OC(OC(=O)[C@]45CCC(C)(C)CC4C4=CCC6[C@@]7(C)CC[C@@H](O)[C@](C)(C(=O)O)C7CC[C@@]6(C)[C@]4(C)CC5)C(O)C(O)C3O)C(O)C2O)[C@H](O)[C@H](O)[C@H]1O (stereo partly drawn)	inactive	
COc1ccc(N2CCN(CCCNC(=O)Cn3c(=O)c4cccn4c4c(C)ccnc43)CC2)cc1	inactive	
Cc1ccc(-c2c(-c3nn(C)c4ncnc(N5CC[C@H](N6CCCCC6)C5)c34)cnn2C)cc1	inactive	
COc1cc(C2Oc3c(OC)cc(/C=C/C(=O)OC4CC(O)(C(=O)O)CC(O)C4O)cc3C2CO)ccc1O (stereo not drawn)	inactive	
COc1cccc(OC)c1-c1nc(C(=O)N[C@@H](CC(C)C)C(=O)O)cn1-c1ccnc2cc(Cl)ccc12	inactive	
C=C1C(=O)O[C@@H]2/C=C(\C)CC/C=C(\C(=O)O[C@@H]3O[C@H](CO)[C@@H](O)[C@H](O)[C@H]3O)CC[C@@H]12	inactive	
C=CC(C)(C)C12Nc3c(ccc4c3OC(C)(C)C=C4)C1(O)CC1C(=O)N3CCCC3C(=O)N12 (stereo not drawn)	inactive	
C/C=C/C=C/C=C/C(=O)OC1C=C2C(O)OC(=O)[C@]2(O)[C@@]2(C)CCCC(C)(C)[C@H]12 (stereo partly drawn)	12.6 µM (active)	
CCC(C)(C)C1CCc2c(sc(NC(=O)c3ccc(Br)cc3)c2C#N)C1 (stereo not drawn)	inactive	
CC(C)[C@@H](C(=O)O)N1Cc2c(cc(O)c3c2O[C@]2(C3)[C@H](C)CCC3C(C)(C)[C@H](O)[C@H](O)C[C@@]32C)C1=O (stereo partly drawn)	7.94 µM (active)	

Compound	Potency	outcome
Fc1ccc(-c2c3cccc(C(F)(F)F)c3nn2Cc2ccc(F)cc2Cl)cc1	inactive	
C[C@@H]1O[C@@H](O[C@H]2[C@H](OC(=O)[C@]34CCC(C)(C)C[C@H]3C3=CCC5[C@@]6(C)C[C@@H](O)[C@@H](O)[C@@](C)(CO)C6[C@H](O)C[C@@]5(C)[C@]3(C)CC4)OC[C@H](O)[C@@H]2O)[C@H](O)[C@H](O)[C@H]1O[C@@H]1OC[C@@H](O)[C@H](O[C@H]2O[C@H](C)[C@@H](O)[C@H](O)[C@@H]2O)[C@H]1O (stereo partly drawn)	inactive	
CC(=O)O[C@@]1(C)[C@@H]2CC(=C(C)C)C(=O)C[C@@]2(C)CC[C@H]1OC(=O)C1(C)OC1C (stereo partly drawn)	inactive	
CC1(C)CC[C@]2(C(=O)O[C@@H]3O[C@H](CO[C@@H]4O[C@H](CO)[C@@H](O)[C@H](O)[C@H]4O)[C@@H](O)[C@H](O[C@@H]4O[C@H](CO)[C@@H](O)[C@H](O)[C@H]4O)[C@H]3O)CC[C@]3(C)C(=CCC4[C@@]5(C)CC[C@H](O[C@@H]6OC[C@@H](O)[C@H](O)[C@H]6O)[C@@](C)(C(=O)O)C5CC[C@]43C)[C@@H]2C1 (stereo partly drawn)	inactive	
CC1(C)C2CC[C@]3(C)C(C(=O)C=C4[C@H]5C[C@@](C)(C(=O)O)CC[C@]5(C)CC[C@]43C)[C@@]2(C)CC[C@@H]1O (stereo partly drawn)	inactive	
CN1CCc2cc(Cl)c(O)cc2[C@@H](c2cccc3c2OCC3)C1	inactive	
CC(C)C(O)(CO)CCO[C@@H]1O[C@H](CO[C@H]2OC[C@](O)(CO)[C@H]2O)[C@@H](O)[C@H](O)[C@H]1O (stereo partly drawn)	inactive	
Cc1onc(-c2c(Cl)cccc2Cl)c1CC(=O)NCc1ccc(OCC(F)(F)F)nc1	inactive	
C=C(C)[C@@]1(O)C[C@@]2(C)C(=CC1=O)CC[C@@H](O)[C@@H]2C	inactive	
CC1(C)CC[C@]2(C(=O)O[C@@H]3O[C@H](CO)[C@@H](O)[C@H](O)[C@H]3O)CC[C@]3(C)C(=CCC4[C@@]5(C)C[C@H](O)[C@H](O[C@@H]6OC[C@@H](O)[C@H](O)[C@H]6O)[C@@](C)(CO)C5CC[C@]43C)C2C1 (stereo partly drawn)	inactive	
C=C(COC(=O)CC(C)C)C1Cc2cc(C(C)=O)ccc2O1 (stereo not drawn)	inactive	
CN[C@H](CNC(=O)N1CCC[C@@H]([C@@H](OCCNC(=O)OC)c2cccc(Cl)c2)C1)C[C@H]1CCCOC1	inactive	
C=C1C(OC(C)=O)CCC2(C)CCC(C(C)(C)O)CC12 (stereo not drawn)	inactive	
COC(=O)C1(O)C(OC(C)=O)CCC2C3(CC(c4ccoc4)OC3=O)C(C)=CCC21C(=O)OC (stereo not drawn)	inactive	
CC(C)=CCC[C@](C)(O[C@@H]1O[C@H](CO[C@@H]2O[C@@H](CO)[C@H](O)[C@H]2O[C@@H]2OC[C@@H](O)[C@H](O)[C@H]2O)[C@@H](O)[C@H](O)[C@H]1O)[C@H]1CC[C@]2(C)[C@@H]1[C@H](O)CC1[C@@]3(C)CC[C@H](O[C@@H]4O[C@H](CO)[C@@H](O)[C@H](O)[C@H]4O[C@@H]4O[C@H](CO)[C@@H](O)[C@H](O)[C@H]4O)C(C)(C)C3CC[C@]12C (stereo partly drawn)		inactive [at 10.7 µM]
CC(O)C1CCC2C3CCC4CC(OC5OC(C(=O)O)C(O)C(O)C5O)CCC4(C)C3CCC12C (stereo not drawn)	inactive	
CC(=O)OC1C(C)C2C(OC3OC(CO)C(O)C(O)C3O)OC=C(C(=O)O)C2C1OC(=O)c1ccccc1 (stereo not drawn)	inactive	
CC(=O)N[C@H](Cc1c[nH]c2ccccc12)C(=O)OCc1cc(C(F)(F)F)cc(C(F)(F)F)c1	inactive	
CC1(C)CCC[C@]2(C)C1CC=C(CO)[C@H]2CC/C(=C/CO)CO (stereo partly drawn)	inactive	
